From the supplement of paper PMC10849652
About 7,900 targets were measured; listed, in parts, are those with a hit and a random draw of the rest. About 0.6% of all pairs of compound and target were hits.

compound: C1=CC(=C(C=C1Cl)C2=NC3=NC=CN=C3C(=N2)NC4=CC=NC=C4)F; test: log2 fold change, soluble protein after heating vs DMSO (PISA); higher = thermal stabilisation; K562 cells, 10 uM, 30 min; active = over 0.2 and 3.5 SD of the protein, either way, in both replicates (recomputed)
In short: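 K562 cells at 2×10^6 cells/mL were given 10 μM compound for 30 min. Aliquots then went through 3 min of heating across 48°C-58°C, were pooled, and were extracted in PBS with 0.5% NP-40 at 4°C, and the supernatant after 21,000xg for 90 min was quantified by TMTpro 16plex LC-MS/MS with channel sums equalised. Thermal stability relative to control samples, from duplicates, is given as log2 fold change.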

Chain of UniProt Q9UIB8 (Q9UIB8 whole entry, looked up): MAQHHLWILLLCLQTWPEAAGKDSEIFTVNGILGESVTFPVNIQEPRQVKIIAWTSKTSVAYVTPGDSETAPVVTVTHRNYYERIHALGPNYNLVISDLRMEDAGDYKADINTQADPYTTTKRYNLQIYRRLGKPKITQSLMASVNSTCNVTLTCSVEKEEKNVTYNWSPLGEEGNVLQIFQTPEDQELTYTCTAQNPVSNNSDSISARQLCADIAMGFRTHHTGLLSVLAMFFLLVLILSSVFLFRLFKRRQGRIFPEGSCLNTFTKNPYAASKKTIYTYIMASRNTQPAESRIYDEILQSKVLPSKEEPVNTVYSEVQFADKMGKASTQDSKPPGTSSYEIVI
Chain of UniProt P24863 (P24863 whole entry, looked up): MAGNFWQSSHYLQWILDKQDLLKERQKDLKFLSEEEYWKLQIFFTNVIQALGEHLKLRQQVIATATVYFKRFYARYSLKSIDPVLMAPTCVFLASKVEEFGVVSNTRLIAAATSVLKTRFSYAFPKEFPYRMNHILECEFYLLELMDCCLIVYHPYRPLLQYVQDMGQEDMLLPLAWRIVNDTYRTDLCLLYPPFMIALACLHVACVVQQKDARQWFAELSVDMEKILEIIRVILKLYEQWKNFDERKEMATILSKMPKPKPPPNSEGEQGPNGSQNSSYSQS
Chain of UniProt Q00535 (Q00535 whole entry, looked up): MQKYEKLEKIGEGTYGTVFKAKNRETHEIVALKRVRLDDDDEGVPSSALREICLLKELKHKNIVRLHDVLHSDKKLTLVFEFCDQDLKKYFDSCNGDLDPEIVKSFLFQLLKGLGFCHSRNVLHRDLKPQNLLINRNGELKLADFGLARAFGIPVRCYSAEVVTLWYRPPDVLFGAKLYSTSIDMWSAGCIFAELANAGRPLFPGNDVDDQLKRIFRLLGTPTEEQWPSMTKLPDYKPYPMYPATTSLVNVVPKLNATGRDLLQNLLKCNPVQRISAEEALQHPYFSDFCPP
Chain of UniProt Q9Y2V0 (Q9Y2V0 whole entry, looked up): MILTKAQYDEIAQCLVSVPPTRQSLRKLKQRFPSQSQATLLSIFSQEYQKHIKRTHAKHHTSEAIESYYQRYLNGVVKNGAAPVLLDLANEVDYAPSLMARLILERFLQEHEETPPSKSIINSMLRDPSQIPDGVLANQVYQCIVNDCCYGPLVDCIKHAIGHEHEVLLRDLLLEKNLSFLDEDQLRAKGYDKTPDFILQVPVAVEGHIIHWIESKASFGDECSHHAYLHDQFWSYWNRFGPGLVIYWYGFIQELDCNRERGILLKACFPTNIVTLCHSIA
Chain of UniProt Q69YH5 (Q69YH5 whole entry, looked up): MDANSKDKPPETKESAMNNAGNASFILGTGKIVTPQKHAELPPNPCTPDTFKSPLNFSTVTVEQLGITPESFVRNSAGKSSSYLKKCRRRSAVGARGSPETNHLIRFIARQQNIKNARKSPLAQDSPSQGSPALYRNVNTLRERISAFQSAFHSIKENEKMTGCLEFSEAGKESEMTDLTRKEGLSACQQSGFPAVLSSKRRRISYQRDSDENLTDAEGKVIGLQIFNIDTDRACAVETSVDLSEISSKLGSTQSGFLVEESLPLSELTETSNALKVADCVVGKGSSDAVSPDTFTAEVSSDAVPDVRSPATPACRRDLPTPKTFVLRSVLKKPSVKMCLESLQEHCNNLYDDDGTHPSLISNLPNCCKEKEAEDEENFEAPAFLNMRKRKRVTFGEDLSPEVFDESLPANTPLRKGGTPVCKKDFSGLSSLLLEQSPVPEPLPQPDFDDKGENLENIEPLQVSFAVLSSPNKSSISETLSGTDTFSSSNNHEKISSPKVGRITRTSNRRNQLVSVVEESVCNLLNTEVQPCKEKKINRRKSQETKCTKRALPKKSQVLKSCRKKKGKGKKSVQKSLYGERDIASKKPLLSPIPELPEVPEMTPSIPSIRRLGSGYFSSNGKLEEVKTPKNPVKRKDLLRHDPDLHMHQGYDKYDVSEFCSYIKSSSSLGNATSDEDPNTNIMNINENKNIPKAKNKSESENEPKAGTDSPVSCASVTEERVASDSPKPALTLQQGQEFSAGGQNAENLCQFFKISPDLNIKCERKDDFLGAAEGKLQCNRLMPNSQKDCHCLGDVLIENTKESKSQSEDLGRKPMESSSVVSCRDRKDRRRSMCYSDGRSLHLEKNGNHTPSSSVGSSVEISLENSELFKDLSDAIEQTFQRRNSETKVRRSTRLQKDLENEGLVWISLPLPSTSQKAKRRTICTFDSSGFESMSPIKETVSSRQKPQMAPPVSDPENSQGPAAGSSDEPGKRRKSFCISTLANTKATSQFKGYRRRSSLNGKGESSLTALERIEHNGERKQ
Chain of UniProt Q13111 (Q13111 whole entry, looked up): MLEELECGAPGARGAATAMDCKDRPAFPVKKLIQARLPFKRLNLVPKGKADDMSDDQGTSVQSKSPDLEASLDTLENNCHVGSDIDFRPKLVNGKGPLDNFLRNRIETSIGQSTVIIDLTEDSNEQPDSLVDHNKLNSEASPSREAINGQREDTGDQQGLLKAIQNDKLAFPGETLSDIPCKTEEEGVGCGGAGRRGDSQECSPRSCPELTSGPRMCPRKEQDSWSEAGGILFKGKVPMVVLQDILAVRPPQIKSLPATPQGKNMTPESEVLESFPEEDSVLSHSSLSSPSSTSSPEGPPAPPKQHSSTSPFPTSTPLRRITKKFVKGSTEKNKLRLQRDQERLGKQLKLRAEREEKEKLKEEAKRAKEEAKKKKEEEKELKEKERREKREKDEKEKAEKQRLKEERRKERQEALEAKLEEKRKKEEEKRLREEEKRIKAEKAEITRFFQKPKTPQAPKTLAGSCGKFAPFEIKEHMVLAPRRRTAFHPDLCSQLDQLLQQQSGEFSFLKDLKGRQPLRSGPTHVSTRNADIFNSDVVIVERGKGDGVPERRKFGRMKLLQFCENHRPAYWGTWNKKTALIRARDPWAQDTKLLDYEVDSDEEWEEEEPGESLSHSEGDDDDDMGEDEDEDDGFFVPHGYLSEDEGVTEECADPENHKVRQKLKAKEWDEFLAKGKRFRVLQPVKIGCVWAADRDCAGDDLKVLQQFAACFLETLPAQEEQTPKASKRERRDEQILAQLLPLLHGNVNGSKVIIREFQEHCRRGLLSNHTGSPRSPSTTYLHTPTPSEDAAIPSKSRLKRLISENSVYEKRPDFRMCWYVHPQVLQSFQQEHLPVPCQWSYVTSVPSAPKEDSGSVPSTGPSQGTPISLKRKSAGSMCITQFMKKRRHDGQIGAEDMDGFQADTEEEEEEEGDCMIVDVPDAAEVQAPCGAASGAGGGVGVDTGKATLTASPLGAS
Chain of UniProt Q16740 (Q16740 whole entry, looked up): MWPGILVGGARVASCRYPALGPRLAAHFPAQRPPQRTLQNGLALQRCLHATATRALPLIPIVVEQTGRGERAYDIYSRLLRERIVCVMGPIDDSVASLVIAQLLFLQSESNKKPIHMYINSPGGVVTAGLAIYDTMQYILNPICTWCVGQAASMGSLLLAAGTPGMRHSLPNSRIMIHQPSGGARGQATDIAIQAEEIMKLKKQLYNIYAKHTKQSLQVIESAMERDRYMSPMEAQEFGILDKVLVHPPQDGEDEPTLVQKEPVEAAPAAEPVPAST
Chain of UniProt P09497 (P09497 whole entry, looked up): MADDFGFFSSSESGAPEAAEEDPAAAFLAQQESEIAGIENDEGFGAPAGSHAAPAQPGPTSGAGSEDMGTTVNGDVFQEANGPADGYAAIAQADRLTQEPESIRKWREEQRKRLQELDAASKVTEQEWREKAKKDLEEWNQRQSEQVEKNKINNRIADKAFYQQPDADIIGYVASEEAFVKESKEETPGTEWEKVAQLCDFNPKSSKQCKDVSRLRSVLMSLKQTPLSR
Chain of UniProt Q5BKX5 (Q5BKX5 whole entry, looked up): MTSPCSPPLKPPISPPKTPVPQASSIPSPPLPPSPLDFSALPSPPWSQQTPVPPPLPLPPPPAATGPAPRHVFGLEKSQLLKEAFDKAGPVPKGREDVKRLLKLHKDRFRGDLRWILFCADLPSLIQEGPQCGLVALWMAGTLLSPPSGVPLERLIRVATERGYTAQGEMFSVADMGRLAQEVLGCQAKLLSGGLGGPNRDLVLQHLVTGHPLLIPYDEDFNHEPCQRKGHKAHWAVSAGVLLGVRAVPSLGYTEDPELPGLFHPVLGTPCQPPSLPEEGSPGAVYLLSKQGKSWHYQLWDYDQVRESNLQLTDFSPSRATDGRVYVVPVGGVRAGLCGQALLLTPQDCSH
Chain of UniProt Q00537 (Q00537 whole entry, looked up): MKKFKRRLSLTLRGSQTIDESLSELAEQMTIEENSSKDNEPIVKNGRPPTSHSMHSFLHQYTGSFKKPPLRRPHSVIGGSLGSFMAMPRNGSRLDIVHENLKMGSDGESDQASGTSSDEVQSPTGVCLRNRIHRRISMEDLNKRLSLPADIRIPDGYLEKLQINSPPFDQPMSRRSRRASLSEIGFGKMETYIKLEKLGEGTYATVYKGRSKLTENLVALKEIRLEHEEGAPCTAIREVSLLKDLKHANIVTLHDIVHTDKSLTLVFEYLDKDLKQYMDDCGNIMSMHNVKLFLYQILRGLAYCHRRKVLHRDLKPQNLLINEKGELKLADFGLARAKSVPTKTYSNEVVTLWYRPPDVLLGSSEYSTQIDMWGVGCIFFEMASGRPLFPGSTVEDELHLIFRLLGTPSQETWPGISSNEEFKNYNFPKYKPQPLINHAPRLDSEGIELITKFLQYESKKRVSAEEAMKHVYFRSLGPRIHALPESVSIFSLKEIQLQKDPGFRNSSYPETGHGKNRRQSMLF
Chain of UniProt Q15417 (Q15417 whole entry, looked up): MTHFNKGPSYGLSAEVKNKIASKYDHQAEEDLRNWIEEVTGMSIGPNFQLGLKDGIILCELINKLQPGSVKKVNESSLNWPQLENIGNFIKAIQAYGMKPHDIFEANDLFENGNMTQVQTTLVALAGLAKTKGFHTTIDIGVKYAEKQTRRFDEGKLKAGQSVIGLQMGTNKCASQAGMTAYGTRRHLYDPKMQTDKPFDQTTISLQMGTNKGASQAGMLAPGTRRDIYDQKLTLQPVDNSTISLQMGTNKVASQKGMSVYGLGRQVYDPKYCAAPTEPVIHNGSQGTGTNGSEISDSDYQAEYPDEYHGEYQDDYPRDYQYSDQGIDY

log2 fold change, inactive:
CLUH, A0A494C0R8 0.253
CHAF1A (UniProt Q13111) -0.121
CLINT1 isoform 3 (UniProt Q14677) -0.097
CCNC (UniProt P24863) -0.122
CLPP (UniProt Q16740) -0.069
COX7B (UniProt P24311) 0.109
CLN5 (UniProt O75503) 0.063
CDK19 (UniProt Q9BWU1) 0.053
CDK5 (UniProt Q00535) 0.041
CLTB (UniProt P09497) 0.038
COG2 (UniProt Q14746) 0.012
C15orf41 (UniProt Q9Y2V0) 0.002
C19orf54 (UniProt Q5BKX5) 0.024
CCND3 (UniProt P30281) -0.081
CDCA2 (UniProt Q69YH5) 0.043
CDK2AP2 (UniProt O75956) 0.037
CD84 (UniProt Q9UIB8) -0.027
CDKN1B (UniProt P46527) -0.133
CLUH (UniProt O75153) 0.318
CNN3 (UniProt Q15417) 0.064
CDK17 isoform 2 (UniProt Q00537) 0.059
CLSPN (UniProt Q9HAW4) -0.024
CLPTM1L (UniProt Q96KA5) -0.029
